Screening results as filed in PubChem BioAssay.
This is a sample that favours compounds with a hit; in the whole collection about 21% have one here.
Pf growth 96h: Primary qHTS for delayed death inhibitors of the malarial parasite plastid, 96 hour incubation; P. falciparum luciferase reporter growth, 96 h; Potency, µM (top dose mostly 28.7 µM), usual class: inhibitors; 6.9% of 320,000 active; AID 504834, 2011
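Plates of compound plus infected erythrocytes (2% hematocrit, 0.05% parasitemia final) incubate 96 hours, 37 C, 5% CO2. Detection reagent added; reduced luminescence from the parasites' luciferase reporter flags inhibition.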
CHX counter: Cycloheximide Counterscreen for Small Molecule Inhibitors of Shiga Toxin | cell reporter, cycloheximide protein synthesis inhibition counterscreen | max response, % | 12% of 300,000 active | AID 2314, 2010; in the data active = max response mostly above about 13%, no sharp cut-off; inactive = mostly below about 14%; also: read at 38.3 µM for the half of the compounds with a filed dose
Pf growth 48h: Primary qHTS for delayed death inhibitors of the malarial parasite plastid, 48 hour incubation | AID 504832, 2011 | 5.9% of 310,000 active | Potency, µM (highest dose often 28.7 µM), most hits filed as inhibitors | P. falciparum luciferase growth in erythrocytes, 48 h
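Luciferase-expressing parasites in RBCs, 2% Hct / 0.1% parasitemia final; RPMI 1640 + 0.5% Albumax; 37 C, 5% CO2, one generation; luminescence read-out, lower signal = inhibition.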
NS1 function inh: qHTS Assay for Inhibitors of Influenza NS1 Protein Function | Potency, µM (highest dose often 46.1 µM) | 0.4% of 270,000 active; calls by dose curve; also: actives are rising curves; nearly all actives have a fitted effect of over 50% in size
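OD600 was taken as the measure of yeast growth restored by compound in an NS1-expressing S. cerevisiae strain. Cells had been washed out of glucose medium and diluted 1:100 into galactose -URA medium, pH 6.0.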
Shiga inhibitor: A qHTS for Small Molecule Inhibitors of Shiga Toxin | Vero cells, Shiga toxin protein synthesis inhibition reporter | inhibition, % at 38.7 µM | 9.2% of 290,000 active; in the data active = inhibition mostly above about 28%, no sharp cut-off; inactive = mostly below about 43%
A number is an active result; 0 = inactive; ? = inconclusive; - = not tested or not shown. Unless noted, calls follow the shape of the dose curve; as a rule, active = well fitted inhibition curve with a large enough effect; inconclusive = small, poorly fitted or top-dose-only effect, or another doubt; inactive = no such curve, though single readings can be large or run the other way.

SMILES | Pf growth 96h | CHX counter | Pf growth 48h | NS1 function inh | Shiga inhibitor
N#C[C@H]1[C@H](c2ccccc2)[C@](C#N)(C(=O)c2ccccc2)[C@@H]2C=Cc3ccccc3N21 | 0 | 42 | ? | 0 | 0
O=C1Nc2ccccc2/C1=C/c1ccc([N+](=O)[O-])cc1 | 0 | 0 | - | 0 | 0
CC(=O)Nc1ccc(S(=O)(=O)N/N=C/c2ccc(C)s2)cc1 | 0 | 47.8 | 0 | 0 | 73.5
COc1cccc(N(C(=O)Cn2nnc(-c3cccs3)n2)C(C(=O)NC2CCCCC2)c2ccncc2)c1 (stereo unspecified) | ? | 0 | 0 | 0 | 0
O=C(NC(=S)NC(CO)c1ccccc1)c1ccc(F)cc1 (stereo unspecified) | 0 | 0 | 0 | ? | 0
CCOC(=O)N1CCN(S(=O)(=O)CCNC(=O)c2ccc(F)cc2)CC1 | 0 | - | 0 | - | -
N#Cc1ccc(-c2csc(NNC(=O)c3ccccc3)n2)cc1 | 3.7µM | 0 | 11.7µM | 0 | 0
CC(=O)Nc1ccc(C(=O)COC(=O)C2CCCCC2)c(F)c1 | 0 | - | 0 | - | -
CC1(C)Cc2c(c(-c3ccco3)nc3sc4c(NCCCO)ncnc4c23)CO1 | 4.15µM | 0 | ? | 0 | 0
CCc1ccc(NC(=O)CS(=O)CC(=O)Nc2ccc(N3CCOCC3)cc2)cc1 (stereo unspecified) | 0 | 0 | 0 | 0 | 0
CC1CCN(C(c2cccs2)c2nnnn2Cc2ccccc2)CC1 (stereo unspecified) | 2.6µM | 0 | - | 0 | 0
O=S1(=O)C2CC3C=CC2(CN1Cc1cccc(F)c1)O3 (stereo unspecified) | - | 0 | - | - | 0
COc1ccc(-n2nccc2-c2nn(-c3cccc(OC)c3)c(=O)n(C)c2=O)cc1 | 0 | 0 | - | 0 | 0
Cc1ccc(NC(=O)c2cc(C)nc3ccccc23)c(C)c1 | 0 | 0 | ? | 0 | -
COC(=O)c1[nH]c2ccc(Br)cc2c1NC(=O)CN1CCCc2ccccc21 | 10µM | 0 | ? | 0 | 0
O=C(O)c1cc(Br)ccc1NN=C1CCCCC1 | 0 | 21 | 0 | 0 | 0
O=c1cc(-c2cccc(F)c2)[nH]c2ccccc12 | ? | 0 | ? | 0 | 0
CC(C)(C)N(C(=O)Cn1nnc(-c2ccc(F)cc2)n1)C(C(=O)NC1CCCC1)c1ccncc1 (stereo unspecified) | 8.28µM | 0 | ? | 0 | 0
C[C@H]1CCCC(=O)CCC/C=C/c2cc(O)cc(O)c2C(=O)O1 | 13.1µM | 0 | - | 0 | 0
Cc1ccc(C2=Nc3cccnc3C(c3ccccc3)=NN2)cc1 | 0 | 49.0 | 0 | - | 79.2
COc1ccc(NC(=O)CCSc2ccc(F)cc2)cc1 | 0 | 34 | 0 | - | 57
O=C(CSc1nc2ccccc2[nH]1)N=Nc1c(O)[nH]c2ccccc12 | 0 | 17 | 0 | 0 | 0
CC1CCCC(NC(=S)Nc2ccc(SC(F)F)cc2)C1C (stereo unspecified) | - | 25 | ? | 0 | 0
COC(=O)c1ccc(C)c(NS(=O)(=O)c2cn(C)nc2C)c1 | 0 | 0 | 0 | 0 | 0
CCOC(=O)C1CCCN(c2oc(-c3ccc(OC)cc3)nc2C#N)C1 (stereo unspecified) | ? | 0 | ? | - | 0
SMILES | Pf growth 96h | CHX counter | Pf growth 48h | NS1 function inh | Shiga inhibitor
COC(=O)C1CCN(C(=O)CCCOc2ccccc2)CC1 | 0 | 20 | 0 | ? | 42
Cc1ccc(S(=O)(=O)NCC(=O)OCCOc2cccc(Cl)c2)cc1 | 0 | - | 0 | - | -
COCCN(C(=O)Cc1cccs1)C(C(=O)NCc1ccc(OC)cc1)c1ccc(OC)cc1 (stereo unspecified) | ? | 0 | 13µM | 0 | 0
CC1(c2ccccc2)NC(=O)N(CCOc2ccccc2)C1=O (stereo unspecified) | 0 | 0 | 0 | 0 | 0
CSCC(C)N1CCC(n2nccc2NC(=O)CCCc2ccccc2)CC1 (stereo unspecified) | ? | 0 | 0 | 0 | 0
CCOC(=O)c1sc(-c2ccc(Br)cc2)cc1N | 0 | 54 | 0 | 0 | 114
Nc1ccc(SCc2nc3cccc4c3n2CCC4)cc1 | 0 | 25 | 0 | 0 | 55
COc1ccc(Nc2nc(N)c([N+](=O)[O-])c(N3CCOCC3)n2)cc1 | ? | 0 | ? | 0 | 0
Cc1cccc(NC(=O)c2ccc(N3CCCCC3)c([N+](=O)[O-])c2)n1 | 0 | 46 | 0 | 0 | 69
CC(=O)c1ccc2c(c1)Nc1ccccc1S2 | - | 0 | 0 | 0 | 0
CC1C(=O)C(C)C(c2ccc3c(c2)OCO3)NC1c1ccc2c(c1)OCO2 (stereo unspecified) | 0 | 0 | 10.4µM | 0 | 0
Cc1cccc(C)c1OCc1cc(C(=O)N2CCCCCCC2)no1 | 0 | 43 | ? | 0 | 49
O=C(NCc1ccc2c(c1)OCO2)Nc1cccc2ccccc12 | 0 | 0 | 0 | 0 | 0
COC(=O)c1cc(NC(=O)c2ccccc2F)cc(C(=O)OC)c1 | 0 | 0 | 0 | - | 0
CCOC(=O)c1ccc(N2Cc3ccccc3C2=NC(=O)c2ccncc2)cc1 | ? | 28 | ? | - | 58
CCC1=Nc2cc(C(=O)NCc3ccco3)ccc2Sc2ccc(Cl)cc21 | 0 | 0 | 1.47µM | 0 | 0
CC(C)c1nc2oc3c(N(C)CCO)ncnc3c2c2c1CCC2 | 0.828µM | 0 | ? | 0 | 0
Cc1ccc(C(=O)N/C(=C\c2cn(S(=O)(=O)N(C)C)c3ccccc23)C(=O)NCCCn2ccnc2)cc1 | 0 | 0 | ? | 0 | 0
Cn1c(=O)c2c(nc(NCCc3ccccc3)n2CC(=O)NCCc2ccccc2)n(C)c1=O | 13.1µM | 0 | 0 | ? | 0
CC(O)CNc1nc2sc3c(c2c(=O)n1Cc1ccco1)CCCCC3 (stereo unspecified) | 0 | 25 | ? | 0 | 36
CC(C)NC(=O)Cn1cnc2c(cnn2-c2ccc(F)cc2)c1=O | 0 | 0 | 0 | 0 | 0
CC(C)(C)c1cc(CP(=O)(c2ccccc2)c2ccccc2)cc(C(C)(C)C)c1O | ? | 13 | ? | 0 | -
CC(=O)c1c(O)cc(C)n(Nc2nc(C)cc(C)n2)c1=O | ? | 0 | 12µM | 0 | 0
O=C(Nc1nc(-c2ccc3c(c2)OCCO3)cs1)C1CCCC1 | 0 | 49 | 0 | 0 | 149
Cc1ccc2sc(N3CCN(C(=O)c4ccc([N+](=O)[O-])o4)CC3)nc2c1C | 0.74µM | - | 0.37µM | - | -
SMILES | Pf growth 96h | CHX counter | Pf growth 48h | NS1 function inh | Shiga inhibitor
Cc1cc(C(=O)NCCc2ccc(Cl)cc2)c2ccccc2n1 | 0 | 0 | 0 | 0 | 0
CC(C)=CCc1c(O)ccc(C(=O)Cc2ccccc2)c1O | ? | 0 | ? | 0 | 0
O=C(NCC(c1cccs1)N1CCOCC1)c1cc(S(=O)(=O)N2CCOCC2)ccc1F (stereo unspecified) | 0 | - | 0 | - | -
O=C(Nc1ccc2nn(-c3ccccc3)nc2c1)c1cccs1 | 0 | 35 | ? | 0 | 73
Cc1ccc2cc(C#N)c(SCc3nnc(-c4ccccc4[N+](=O)[O-])o3)nc2c1 | 0 | 0 | 0 | 0 | 0
Cc1nc(-c2cccc(NS(=O)(=O)c3cccc4ccccc34)c2)cs1 | - | 0 | 0 | 0 | 0
O=C(CNC(=S)N(Cc1ccccc1)Cc1ccccc1F)NCc1ccccc1 | ? | 0 | 0 | - | 0
Cc1cc(C)cc(N2Cc3ccccc3C2)c1 | 4.1µM | 0 | - | 0 | 0
Cc1ccc(OCc2ccccc2C)c([N+](=O)[O-])n1 | 0 | 41 | 0 | 0 | 0
C#Cc1ccc(CN2CCC(C(=O)Nc3ccc(Oc4ccccc4)nc3)CC2)cc1 | 2.3µM | 0 | ? | 0 | 0
NC(Cc1ccc(Oc2ccc(O)cc2)cc1)C(=O)O (stereo unspecified) | 0 | 0 | 0 | 0 | 0
